Reference: ChEMBL document CHEMBL4513216, “Probing the Open Global Health Chemical Diversity Library for Multistage-Active Starting Points for Next-Generation Antimalarials” (ACS Infect Dis, 2020)
Screen size: about 69,000 compounds; about 8,600 (12%) showed an effect of 50% or more. For the sample, strong results were picked, then their nearest neighbours and some compounds at random.

These compounds were tested on Plasmodium berghei (assay: Screen against P. berghei liver stage (PbLuc), transformed with Luciferase, at 10uM). Conditions: tested at 10 uM.
Format: functional, HepG2
Compound `CCN1CC2(CC1=O)CN(Cc1ccc(C)o1)CCN(C(=O)C(C)C)C2` (centres undefined) has an INHIBITION of 42.5%.
Compound `COCCc1noc(CN2CCCC2Cn2nc(C)nc2C)n1` (centres undefined) has an INHIBITION of 64.8%.
`O=C(c1cc(Br)c[nH]1)N1CCN(Cc2ccco2)CC1` was tested, and the INHIBITION was 55.4%.
In the case of `CN1CCC2(CCCN(C(=O)c3cncn3C)C2)CC1`, the INHIBITION is reported as 29%.
Work on `CCCc1nc(CN(CCO)Cc2cc(Br)ccc2F)no1` yielded an INHIBITION of 39.4%.
With `CC(C(=O)N1CCN(c2ccc(F)cc2)CC1)n1cc(Br)cn1` (centres undefined) the INHIBITION was 6.83%.
`CC(=O)NCC(=O)N1CCc2[nH]c(-c3ccccc3)nc2C1` was tested, and the INHIBITION was 43%.
With `NC(=O)Cn1cc(NC(=O)N2CCN(c3ccc(F)cc3)CC2)cn1` the INHIBITION was 7.333%.
`Clc1ccc2cccnc2c1CN1CCCC(Cn2cncn2)C1` (centres undefined) was tested, and the INHIBITION was 22.9%.
Compound `COc1ccc(C[C@H]2CN(C(=O)c3ccc(C)nc3)CC[C@@H]2OC)cc1` has an INHIBITION of -12.2%.
`Cc1cc(CN2CCCC(CNC(=O)Cn3cccn3)C2)oc1C` (centres undefined) showed an INHIBITION of 57.6%.
`O=S(=O)(CCCS(=O)(=O)c1ccc2c(c1)OCCCO2)c1ccccc1` gave an INHIBITION of -46.8%.
With `CC(C)OCCOCc1cccc(NC(=O)NCc2ccncc2)c1` the INHIBITION was -18.2%.
`O=C(Cn1ccnc1)N1C[C@@H]2CC[C@H](Oc3ccccc3F)[C@@H]2C1` showed an INHIBITION of -6.92%.
In the case of `Cn1c(C2CC2)nc2c1CCN(Cc1nc3ccccc3s1)C2`, the INHIBITION is reported as 43.5%.
`O=C(NCC(O)c1ccc(F)c(F)c1)c1cccnc1O` (centres undefined) showed an INHIBITION of 36.8%.
`CCCS(=O)(=O)NCC(O)c1c(Cl)cccc1Cl` (centres undefined) showed an INHIBITION of 0.87%.
Compound `Cc1nc(C)n(CC2CCCN2Cc2coc(-c3cccs3)n2)n1` (centres undefined) has an INHIBITION of 22.6%.
For `COc1ccccc1C1=NOC(CC2(C(=O)O)CCOCC2)C1` (centres undefined), the INHIBITION was 29.2%.
`CN(C(=O)c1cn(C)cn1)[C@@H]1CCC[C@@H](Oc2ccccc2)[C@@H]1O` was tested, and the INHIBITION was 60.5%.
Compound `CS(=O)(=O)c1ccc(CNC2CCCN(c3cccnn3)C2)cc1` (centres undefined) has an INHIBITION of 39.5%.
Work on `CC(=O)Nc1ccc(SCC(=O)NCC2CCCO2)nn1` (centres undefined) yielded an INHIBITION of -4.83%.
Work on `Cn1ccnc1CN1CCC2(CC1)CN(c1ccccn1)CCO2` yielded an INHIBITION of 91.9%.
For `O=C(Cc1ccccc1)NCCNS(=O)(=O)C1CCCCC1`, the INHIBITION was 18.2%.
Work on `CC(C)Nc1cc(N2CCC(n3cc(C4CCCC4)nn3)CC2)ncn1` yielded an INHIBITION of 16.1%.
`Cn1c(=O)oc2cc(S(=O)(=O)N3CCCCC3)c(Cl)cc21` showed an INHIBITION of 30%.
For `COC(=O)c1cc(C2CC2)nc2c(C#N)cnn12`, the INHIBITION was 25.9%.
Work on `CCN(CC)C(=O)c1ccn(COc2ccc(F)cc2F)n1` yielded an INHIBITION of -3.93%.
`Cc1cc(C(=O)N2CCCC(n3ccnc3C)C2)c(C)s1` (centres undefined) was tested, and the INHIBITION was 18.2%.
In the case of `COc1cc(CCC(=O)NC2CCN(C)CC2)ccc1OCC(F)(F)F`, the INHIBITION is reported as -14.7%.
For `Cc1cnc(C(=O)NCc2ccc3c(c2)CCCN3C)cn1`, the INHIBITION was 19.6%.
For `CC(NC(=O)Nc1nccs1)c1ccc(S(C)(=O)=O)cc1` (centres undefined), the INHIBITION was 16.8%.
With `CC(C)Oc1ccc(C(=O)NCc2ccnc(N3CCCC3)c2)cn1` the INHIBITION was 79.9%.
For `NC(=O)c1c[nH]nc1NC(=O)c1ccc(Cl)cc1`, the INHIBITION was -6.3%.
For `COc1c(C)cnc(CN2CCOC(Cn3cncn3)C2)c1C` (centres undefined), the INHIBITION was 2.97%.
Compound `CC(C)C(=O)N1CCC2(CC1)COCCN2Cc1ccc(F)cc1` has an INHIBITION of 63.7%.
For `COc1ccc(-n2cnnc2SCC(=O)NC(C)C)cn1`, the INHIBITION was 64.5%.
`COCCC(=O)N1CCCC1c1csc(Nc2ncccn2)n1` (centres undefined) gave an INHIBITION of 36.7%.
Work on `Cc1ccc(N2CC[C@H]3O[C@H](C(=O)N4CCCCO4)CC[C@H]32)nn1` yielded an INHIBITION of 46.4%.
Work on `CC(C)c1nnc2n1CCN(C(=O)c1cn(-c3ccccc3)nn1)C2` yielded an INHIBITION of 21.1%.
In the case of `O=C(c1ccncc1)N1CCC2(COc3ncccc3S(=O)(=O)N2)C1` (centres undefined), the INHIBITION is reported as 25.1%.
Work on `CN(C)C(=O)C1CN(Cc2cscn2)CCN(S(C)(=O)=O)C1` (centres undefined) yielded an INHIBITION of 37%.
For `O=C(O)CC1COCCN1CCCc1ccccc1` (centres undefined), the INHIBITION was 56.2%.
For `Cc1nc(CN2CCC3(CCN(Cc4cnn(C)c4)C3)C2=O)cs1` (centres undefined), the INHIBITION was 25.3%.
For `CCN(CC)C(=O)CN1CCCC1c1nc(C)c2c(n1)N(C)C(=O)CC2` (centres undefined), the INHIBITION was -0.55%.
`COCC1CN(S(=O)(=O)c2cccc(F)c2)Cc2nccn2C1` (centres undefined) showed an INHIBITION of 41.2%.
`COc1ccccc1OC1CCN(c2nc(N)nc3[nH]cnc23)CC1` showed an INHIBITION of -18.8%.
In the case of `Cc1ccccc1CNC(=O)C1CCN(Cc2nccn2C)CC1`, the INHIBITION is reported as -17%.
Compound `CN(C)C1(CNc2ncc(Br)cn2)CCOCC1` has an INHIBITION of 27.8%.
`CN(CCc1ccccc1)c1cnn(CC(=O)N2CCOCC2)c(=O)c1` gave an INHIBITION of 20.2%.
`CC(C)(C)n1cc(C(=O)N2CCN(Cc3ccco3)CC2)cn1` was tested, and the INHIBITION was 6.15%.
`CCCn1nc2c(cc1=O)CN(CC(=O)Nc1nnc(C)s1)CC2` showed an INHIBITION of 26.3%.
For `CN(Cc1nnc2ccccn12)C(=O)CCNC(=O)C(C)(C)C`, the INHIBITION was 8.77%.
`Cc1nn(C)c(N(C)C)c1CNCc1cccnc1OC(C)C` was tested, and the INHIBITION was 19.6%.
`CC(C)c1nn(C)cc1CNCc1cccnc1N(C)C` showed an INHIBITION of 14.7%.
For `O=C(C1CCCC1)N1CCn2c(nnc2C2CCCNC2)C1` (centres undefined), the INHIBITION was -1.45%.
For `COc1ccc(OC)c(C(C)NS(=O)(=O)c2cnn(C)c2)c1` (centres undefined), the INHIBITION was 11.2%.
With `COc1ccc(N2CCCC3(C2)CN(c2nncs2)CCO3)cc1` (centres undefined) the INHIBITION was 65.6%.
For `CC(=O)N(C)Cc1nn(C)c2c1CN(Cc1ccsc1)C2`, the INHIBITION was -37.9%.
Work on `CCOC(=O)C1CC2(CCCC2)N2CCC(=O)N12` (centres undefined) yielded an INHIBITION of 0.284%.
Work on `O=c1[nH]c2cn(-c3cccc(F)c3)c(=O)n2[nH]1` yielded an INHIBITION of 48%.
Compound `O=C(NCC(Cc1cccc(F)c1)N1CCCC1=O)c1ccc[nH]c1=O` (centres undefined) has an INHIBITION of 3.88%.
For `COCCOC1CCN(C(=O)NCc2cc(C)oc2C)CC1`, the INHIBITION was 53.7%.
In the case of `O=C(CCc1nnc2ccccn2c1=O)NCc1ccc2c(c1)OCO2`, the INHIBITION is reported as 57%.
With `c1ccc(O[C@H]2CO[C@@]3(CCN(Cc4ccc5c(c4)OCO5)C3)C2)nc1` the INHIBITION was 71.9%.
`CCCNC(=O)CNc1cc(C#N)ccc1OCC` gave an INHIBITION of 60.5%.
`Cc1ccc(CN2CCC3(CC2)CCN(Cc2ccco2)CC3)cc1` was tested, and the INHIBITION was -13.7%.
`Cc1ccsc1C(=O)N1CC[C@@H](N(C)C)[C@@H]1Cc1cnn(C)c1` gave an INHIBITION of 36.9%.
`c1ccc(-c2ccc(C3CNCCO3)nc2)cc1` (centres undefined) showed an INHIBITION of 84%.
With `Cc1nc2c(cc1C(=O)O)CCN(Cc1ccsc1)CC2` the INHIBITION was 20.4%.
Compound `CCOCC(=O)N1Cc2nccn2CC(CN(C)C)C1` (centres undefined) has an INHIBITION of -7.7%.
`CNC(=O)c1cn2cc(-c3ccccc3Cl)n(CC3CC3)c(=O)c2n1` showed an INHIBITION of 33.3%.
Compound `CCC(=O)N1CCC2(COCc3cnc(NCc4ccco4)nc32)C1` (centres undefined) has an INHIBITION of 6.55%.
For `Cc1n[nH]cc1CNC(C)c1cccc(N2CCCC2=O)c1` (centres undefined), the INHIBITION was 0.643%.
